Compounds without any hit were thinned out: in the full panel of roughly 79,000, 15% have a hit. Activity calls are given as the source filed them. Rule as the data show it: active = growth inhibition above about 70%; inactive = the rest.
Key:
[1] = NCI Yeast Anticancer Drug Screen. Data for the rad52 strain (AID 147);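 also: 0% = growth of vehicle-treated control cultures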; conditions: S. cerevisiae rad52 mutant growth inhibition, active compounds read high
Procedure, shortened: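 Read-out: growth inhibition versus vehicle-treated controls. Cells were a DNA repair-deficient yeast strain treated with compounds.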

[2] = NCI Yeast Anticancer Drug Screen. Data for the wt1 strain (AID 149);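 also: 0% = growth of vehicle-treated wt1 cultures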; conditions: S. cerevisiae wt1 strain (SPY 50644) growth inhibition, active compounds read high
Procedure, shortened: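 Each compound is tested on wt1 yeast and the loss of growth versus vehicle gives the inhibition value.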

[3] = NCI Yeast Anticancer Drug Screen. Data for the rad50EPP+ strain (AID 151);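 also: 0% = growth of vehicle-treated control cultures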; conditions: S. cerevisiae rad50 mutant strain, active compounds read high
Procedure, shortened: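 Growth inhibition read against vehicle controls in rad50EPP+ yeast, a strain altered in DNA damage repair, after compound exposure.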

[4] = NCI Yeast Anticancer Drug Screen. Data for the mgt1 strain (AID 153); conditions: S. cerevisiae mgt1 mutant growth inhibition, active compounds read high
Procedure, shortened: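 mgt1 yeast grown with test compound; read-out is growth inhibition versus vehicle-treated cultures.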

[5] = NCI Yeast Anticancer Drug Screen. Data for the rad50 strain (AID 155);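 also: 0% = growth of vehicle-only cultures of the same strain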; conditions: S. cerevisiae rad50 strain growth inhibition, active compounds read high
Procedure, shortened: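 Vehicle-treated cultures provide the reference for the growth inhibition reported for compound-exposed, repair-deficient yeast.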

[6] = NCI Yeast Anticancer Drug Screen. Data for the mec2-1 strain (AID 157); conditions: S. cerevisiae mec2-1 strain, active compounds read high
Procedure, shortened: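 Yeast mec2-1 mutant treated with compound. Readout: growth inhibition vs vehicle controls.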

[7] = NCI Yeast Anticancer Drug Screen. Data for the rad14 strain (AID 159);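 also: 0% = growth of vehicle-treated control cultures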; conditions: S. cerevisiae rad14 strain growth inhibition, active compounds read high
Procedure, shortened: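 Inhibition of growth is reported for a repair-deficient yeast mutant following compound treatment, calculated relative to cultures that received vehicle.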

[8] = NCI Yeast Anticancer Drug Screen. Data for the sgs1 mgt1 strain (AID 161);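 also: 0% = growth of cultures given vehicle only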; conditions: S. cerevisiae sgs1 mgt1 strain, active compounds read high
Procedure, shortened: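 Inhibition of yeast growth, normalised to vehicle-treated controls, is reported for a strain bearing genetic alterations in DNA damage repair.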

[9] = NCI Yeast Anticancer Drug Screen. Data for the CLN2oe strain (AID 163);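 also: 0% = growth of vehicle-only control cultures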; conditions: S. cerevisiae CLN2oe strain, active compounds read high
Procedure, shortened: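 Read-out: yeast growth inhibition, expressed relative to vehicle-only controls. The strain bears an engineered cell-cycle alteration.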

[10] = NCI Yeast Anticancer Drug Screen. Data for the cln2 rad14 strain (AID 165);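 also: 0% = growth equal to vehicle treated cultures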; conditions: S. cerevisiae cln2 rad14 strain, active compounds read high
Procedure, shortened: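 cln2 rad14 yeast strain; compound exposure; growth inhibition read vs vehicle controls.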

[11] = NCI Yeast Anticancer Drug Screen. Data for the bub3 strain (AID 167); conditions: S. cerevisiae bub3 mutant strain, active compounds read high
Procedure, shortened: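 Mutant yeast screening strain plus compound; vehicle-treated cultures serve as the 0% inhibition reference.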

[12] = NCI Yeast Anticancer Drug Screen. Data for the wt2 strain (AID 169); conditions: S. cerevisiae wt2 strain growth inhibition, active compounds read high
Procedure, shortened: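 Read-out: growth inhibition versus vehicle-treated control cultures after compound exposure of the yeast strain.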

[13] = NCI Yeast Anticancer Drug Screen. Data for the mlh1 strain (AID 171);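 also: 0% = growth of vehicle-treated control cultures of the same strain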; conditions: S. cerevisiae mlh1 strain growth inhibition, active compounds read high
Procedure, shortened: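 Read-out: growth inhibition versus vehicle controls. Strain: engineered yeast with a defined DNA repair or cell cycle defect, compound-treated.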

[14] = NCI Yeast Anticancer Drug Screen. Data for the sgs1 strain (AID 173);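 also: 0% = growth of vehicle-only control cultures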; conditions: S. cerevisiae sgs1 mutant, active compounds read high
Procedure, shortened: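 Read-out: yeast growth inhibition relative to vehicle controls, following compound exposure of a strain with a defined DNA repair/cell cycle alteration.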

[15] = NCI Yeast Anticancer Drug Screen. Data for the mlh1 rad18 strain (AID 175); conditions: S. cerevisiae mlh1 rad18 strain growth inhibition, active compounds read high
Procedure, shortened: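 Yeast w/ defined DNA-repair lesions; compound exposure; growth vs vehicle controls → % inhibition.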

[16] = NCI Yeast Anticancer Drug Screen. Data for the rad18 strain (AID 177); conditions: S. cerevisiae rad18 mutant growth inhibition, active compounds read high
Procedure, shortened: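 Readout: growth inhibition vs vehicle controls. Cells: genetically altered yeast strain, DNA repair defect.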

[17] = at 5.0 µM (retest, dose inferred, filed as 0.5)
[18] = at 50.0 µM (retest, dose inferred, filed as 5.0)

Measured: growth inhibition

O=C(/C=N/O)Nc1cc(Cl)c(Cl)cc1Cl
active: [3]; at 100.0 µM 83% | [4]; at 100.0 µM 92% | [5]; [18] 98% | [5]; at 50.0 µM 79.2% | [6]; [18] 98% | [7]; at 100.0 µM 75% | [8]; [18] 84% | [10]; [18] 77% | [11]; [18] 89% | [13]; at 100.0 µM 79% | [15]; [18] 99% | [16]; at 100.0 µM 78%
inactive: [1]; at 1.2 µM -45% | [1]; at 3.7 µM -47% | [1]; at 11.0 µM -40% | [1]; at 33.0 µM -1% | [1]; at 100.0 µM 62% | [2]; at 1.2 µM -37% | [2]; at 3.7 µM -35% | [2]; at 11.0 µM -36% | [2]; at 33.0 µM -12% | [2]; at 100.0 µM 3% | [3]; at 1.2 µM -17% | [3]; at 3.7 µM 3% | [3]; at 11.0 µM 6% | [3]; at 33.0 µM 51% | [4]; at 1.2 µM -8% | [4]; at 3.7 µM -9% | [4]; at 11.0 µM 34% | [4]; at 33.0 µM 60% | [5]; at 1.2 µM -35% | [5]; at 3.7 µM -21% | [5]; [17] 45% | [5]; at 11.0 µM -33% | [5]; at 33.0 µM 10% | [5]; at 100.0 µM 63% | [6]; at 1.2 µM -34% | [6]; at 3.7 µM -22% | [6]; [17] 55% | [6]; at 11.0 µM -26% | [6]; at 33.0 µM -3% | [6]; at 50.0 µM 65% | [6]; at 100.0 µM 43% | [7]; at 1.2 µM -39% | [7]; at 3.7 µM -31% | [7]; at 11.0 µM -32% | [7]; at 33.0 µM 23% | [8]; [17] -12% | [9]; at 1.2 µM 6% | [9]; at 3.7 µM 18% | [9]; at 11.0 µM 1% | [9]; at 33.0 µM 18% | [9]; at 100.0 µM 63% | [10]; [17] 67% | [11]; at 1.2 µM -32% | [11]; at 3.7 µM -27% | [11]; [17] 17% | [11]; at 11.0 µM -21% | [11]; at 33.0 µM 8% | [11]; at 100.0 µM 57% | [12]; at 1.2 µM -56% | [12]; at 3.7 µM -58% | [12]; at 11.0 µM -38% | [12]; at 33.0 µM -1% | [12]; at 100.0 µM 37% | [13]; at 1.2 µM -34% | [13]; at 3.7 µM -26% | [13]; at 11.0 µM -9% | [13]; at 33.0 µM 37% | [14]; at 1.2 µM -55% | [14]; at 3.7 µM -31% | [14]; at 11.0 µM -36% | [14]; at 33.0 µM 28% | [14]; at 100.0 µM 67% | [15]; [17] 36% | [15]; at 50.0 µM 47.2% | [16]; at 1.2 µM -28% | [16]; at 3.7 µM -18% | [16]; at 11.0 µM -12% | [16]; at 33.0 µM 36%

COc1ccc2c(c1)[nH]c1c(/C=C/c3ccccc3)nccc12
inactive: [1]; at 1.2 µM 9% | [1]; at 3.7 µM -8% | [1]; at 11.0 µM -2% | [1]; at 33.0 µM 50% | [2]; at 1.2 µM -34% | [2]; at 3.7 µM -32% | [2]; at 11.0 µM -18% | [2]; at 33.0 µM 41% | [3]; at 1.2 µM 0% | [3]; at 3.7 µM 7% | [3]; at 11.0 µM 13% | [3]; at 33.0 µM 46% | [4]; at 1.2 µM 9% | [4]; at 3.7 µM 3% | [4]; at 11.0 µM 18% | [5]; at 1.2 µM 31% | [5]; at 3.7 µM 29% | [5]; [17] 44% | [5]; at 11.0 µM 23% | [6]; at 1.2 µM -9% | [6]; at 3.7 µM -6% | [6]; [17] 42% | [6]; at 11.0 µM 1% | [7]; at 1.2 µM -29% | [7]; at 3.7 µM -25% | [7]; at 11.0 µM -22% | [9]; at 1.2 µM -15% | [9]; at 3.7 µM -23% | [9]; at 11.0 µM -38% | [9]; at 33.0 µM 63% | [10]; [17] 40% | [12]; at 1.2 µM -36% | [12]; at 3.7 µM -29% | [12]; at 11.0 µM -30% | [12]; at 33.0 µM 68% | [13]; at 1.2 µM -42% | [13]; at 3.7 µM -36% | [13]; at 11.0 µM -35% | [13]; at 33.0 µM 68% | [14]; at 1.2 µM 2% | [14]; at 3.7 µM -7% | [14]; at 11.0 µM -3% | [16]; at 1.2 µM 11% | [16]; at 3.7 µM 0% | [16]; at 11.0 µM 6% | [16]; at 33.0 µM 67%
active: [1]; at 100.0 µM 97% | [2]; at 100.0 µM 97% | [3]; at 100.0 µM 78% | [4]; at 33.0 µM 94% | [4]; at 100.0 µM 98% | [5]; at 33.0 µM 78% | [5]; [18] 93% | [5]; at 50.0 µM 89.5% | [5]; at 100.0 µM 96% | [6]; at 33.0 µM 75% | [6]; [18] 93% | [6]; at 50.0 µM 92.1% | [6]; at 100.0 µM 98% | [7]; at 33.0 µM 71% | [7]; at 100.0 µM 97% | [9]; at 100.0 µM 98% | [10]; [18] 74% | [10]; at 50.0 µM 70.7% | [12]; at 100.0 µM 97% | [13]; at 100.0 µM 96% | [14]; at 33.0 µM 78% | [14]; at 100.0 µM 97% | [16]; at 100.0 µM 97%

S=C(S)NCC1CCC(CNC(=S)S)CC1 (centres undefined)
active: [1]; at 100.0 µM 81% | [2]; at 100.0 µM 77% | [3]; at 100.0 µM 81% | [4]; at 100.0 µM 89% | [5]; [18] 98% | [5]; at 100.0 µM 83% | [6]; [18] 98% | [6]; at 100.0 µM 94% | [7]; at 100.0 µM 92% | [9]; at 100.0 µM 70% | [11]; [18] 77% | [11]; at 100.0 µM 93%
inactive: [1]; at 1.2 µM -10% | [1]; at 3.7 µM -12% | [1]; at 11.0 µM -12% | [1]; at 33.0 µM 20% | [2]; at 1.2 µM -11% | [2]; at 3.7 µM -5% | [2]; at 11.0 µM -5% | [2]; at 33.0 µM 20% | [3]; at 1.2 µM -3% | [3]; at 3.7 µM 3% | [3]; at 11.0 µM 24% | [3]; at 33.0 µM 41% | [4]; at 1.2 µM -8% | [4]; at 3.7 µM 0% | [4]; at 11.0 µM 5% | [4]; at 33.0 µM 18% | [5]; at 1.2 µM 8% | [5]; at 3.7 µM 3% | [5]; [17] 31% | [5]; at 11.0 µM -4% | [5]; at 33.0 µM 22% | [5]; at 50.0 µM 67% | [6]; at 1.2 µM -9% | [6]; at 3.7 µM -2% | [6]; [17] 64% | [6]; at 11.0 µM 5% | [6]; at 33.0 µM 43% | [6]; at 50.0 µM 59.1% | [7]; at 1.2 µM 13% | [7]; at 3.7 µM 19% | [7]; at 11.0 µM 13% | [7]; at 33.0 µM 27% | [8]; [17] -13% | [8]; [18] 61% | [9]; at 1.2 µM 0% | [9]; at 3.7 µM 12% | [9]; at 11.0 µM 13% | [9]; at 33.0 µM 18% | [10]; [17] -7% | [10]; [18] 46% | [11]; at 1.2 µM 16% | [11]; at 3.7 µM -10% | [11]; [17] 19% | [11]; at 11.0 µM 19% | [11]; at 33.0 µM 63% | [12]; at 1.2 µM -15% | [12]; at 3.7 µM -20% | [12]; at 11.0 µM -13%

Source: PubChem BioAssay (NCI)
